Only some compounds are listed: those with a hit (about 5.9% of all), similar ones and a draw of the others.
KB-V1 MDR tox: qHTS assay for MDR1-selective chemotherapeutics: Primary screen using the drug-selected MDR subline cells KB-V1. KB-V1 MDR cells viability, CellTiter-Glo, 72 h. Potency, µM (top dose mostly 46.1 µM), most hits filed as cytotoxic. 3.4% of 400,000 active; note: nearly all actives have a fitted effect of over 60% in size
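Following 72 h at 37 degrees C with compound, KB-V1 cell viability was read by CellTiter-Glo luminescence, medium being phenol-red-free DMEM plus 10% FBS; concentration-response parameters came from normalized, curve-fitted qHTS data.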
ATXN viability: Viability Counterscreen for Primary qHTS for Inhibitors of ATXN expression. Potency, µM (top dose mostly 56.7 µM), hits mostly cytotoxic. 0.49% of 400,000 active. S2 cells (HEK-293 line with an ATXN2-luciferase reporter) viability, CellTiter-Fluor protease fluorescence, 24 h. AID 651635, 2014; note: nearly all actives have a fitted effect of over 40% in size
KB-3-1 tox: qHTS assay for MDR1-selective chemotherapeutics: Primary screen using the parental adenocarcinoma cell KB-3-1; KB-3-1 viability, CellTiter-Glo ATP luminescence, 72 h; Potency, µM (doses to about 46.1 µM), most hits filed as cytotoxic; 1.4% of 400,000 active; note: nearly all actives have a fitted effect of over 60% in size
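KB-3-1 cells, DMEM (no phenol red) + 10% FBS; compound by pin transfer, 72 h, 37 °C. Readout: CellTiter-Glo luminescence after 10 min. Data normalized, curve-fitted.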
TGFb SMAD3 inh: qHTS for Inhibitors of TGF-b; AID 588855, 2011; HepG2 CAGA-GFP TGF-b/SMAD3 reporter, GFP fluorescence, 18 h; TGF-beta stimulated, 500 pg/mL final; Potency, µM (highest dose often 46.1 µM), usual class: inhibitors; 1.2% of 410,000 active; note: nearly all actives have a fitted effect of over 65% in size
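HEPG2 CAGA-GFP cells (1000/well, DMEM with 1% FBS) were pre-incubated 2 h at 37 degrees C, given compound by pin tool, then stimulated with TGF-beta at 500 pg/mL final for 18 h before per-cell GFP fluorescence imaging.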
ATXN2 expr inh: Primary qHTS for Inhibitors of ATXN expression; HEK-293 ATXN2-luciferase reporter, luminescence, 24 h; Potency, µM (titrated, usually from 57 µM), most hits filed as inhibitors; 0.72% of 360,000 active; note: nearly all actives have a fitted effect of over 55% in size
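qHTS (up to 57 uM final) was run with 24 h compound exposure of reporter cells at 37 °C. Each well was multiplexed: SteadyGlo luminescence measured ATXN2-luciferase expression after a fluorogenic Gly-Phe-AFC viability readout (25 uM final).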
HepG2 tox-1: qHTS for Inhibitors of TGF-b: Cytotox Counterscreen | HepG2 CAGA-GFP viability, ATP luminescence, 18 h | Potency, µM (highest dose often 46.1 µM), usual class: cytotoxic | 0.76% of 410,000 active | AID 588856, 2011
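HepG2 CAGA-GFP cells (1000/well, DMEM with 1% FBS) received compound, then TGF-beta at 500 pg/mL final, and were incubated 18 hours at 37 degrees C. Viability was read by CellTiter-Glo luminescence. Media-only wells were set as complete cell-killing and DMSO as no toxicity.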
TGFb confirm: qHTS for Inhibitors of TGF-b: Confirmation of Cherry Picks | Potency, µM (top dose mostly 46.1 µM), most hits filed as inhibitors | shares compounds with TGFb SMAD3 inh | HepG2 CAGA-GFP TGF-b reporter, GFP fluorescence, 18 h; cells stimulated with TGF-beta, 500 pg/mL | 63% of 1,600 active; note: nearly all actives have a fitted effect of over 65% in size
HepG2 tox-2: qHTS for Inhibitors of TGF-b: Cytotox Counterscreen for Cherry Picks | AID 720535, 2013 | HepG2 CAGA-GFP viability, ATP luminescence, 18 h; cells stimulated with TGF-beta, 500 pg/mL | Potency, µM (series often up to 46.1 µM), actives largely listed as inhibitors | 27% of 1,600 active | shares compounds with TGFb SMAD3 inh; note: nearly all actives have a fitted effect of over 70% in size
CCL64 TGFb inh: qHTS for Inhibitors of TGF-b: CCL64 Cells Orthogonal Assay for Cherry Picks; AID 720536, 2013; CCL64 CAGA-GFP reporter, TGF-b stimulated, GFP fluorescence, 18 h; shares compounds with TGFb SMAD3 inh; Potency, µM (top dose mostly 46.1 µM), usual class: inhibitors; 41% of 1,600 active; note: nearly all actives have a fitted effect of over 65% in size
COP TGFb inh: qHTS for Inhibitors of TGF-b: Hit Validation in HepG2 Cells using COP promoter; AID 720537, 2013; HepG2 COP-GFP TGF-b reporter, GFP fluorescence, 18 h; cells stimulated by added recombinant TGF-beta; shares compounds with TGFb SMAD3 inh; Potency, µM (top dose mostly 46.1 µM), most hits filed as inhibitors; 3% of 1,600 active; note: nearly all actives have a fitted effect of over 70% in size
Each line names hits and unclear results; the compound was inactive in the other large screens (follow-up assays come after a bar, where shown). Calls come from the whole dose curve; as a rule, active = well fitted curve in the direction sought with a large enough effect; inconclusive = small, poorly fitted or top-dose-only effect, or another doubt; inactive = no such curve, though single readings can be large; an effect the other way counts as inactive or inconclusive.

CO[C@@H](C)[C@](O)(C(=O)OCC1=CCN2CC[C@@H](O)[C@H]12)C(C)C	none (no result: KB-V1 MDR tox, KB-3-1 tox, TGFb SMAD3 inh, ATXN2 expr inh, HepG2 tox-1)
C/C=C1/C[C@@H](C)[C@@](C)(O)C(=O)OCC2=CCN3CC[C@@H](OC1=O)[C@@H]23	none (no result: KB-V1 MDR tox, ATXN viability, KB-3-1 tox, ATXN2 expr inh)
O=C1NCCOC(=O)[C@@H](Cc2ccc(F)cc2)CC/C=C/C[C@H]1CC(=O)N(CCO)Cc1ccccc1	none
Oc1ccccc1-[n+]1c(-c2ccccc2)cc(-c2ccccc2)c(O)c1-c1ccccc1	TGFb SMAD3 inh 11.2µM | TGFb confirm inconclusive | HepG2 tox-2 inconclusive | CCL64 TGFb inh 23.1µM | COP TGFb inh inactive
CO[C@H]1C=C2CCN(C)[C@@H]2[C@@H]2c3cc4c(cc3C(=O)O[C@H]21)OCO4	none (no result: KB-V1 MDR tox, KB-3-1 tox, TGFb SMAD3 inh, ATXN2 expr inh, HepG2 tox-1)
COc1ccc(CC2NCC(O)C2OC(C)=O)cc1 (stereo unspecified)	KB-V1 MDR tox 0.184µM, ATXN viability inconclusive, KB-3-1 tox 0.184µM, TGFb SMAD3 inh 0.112µM, ATXN2 expr inh 0.0106µM | TGFb confirm 0.103µM | HepG2 tox-2 0.366µM | CCL64 TGFb inh 0.082µM | COP TGFb inh inactive
O=P1(Oc2ccccc2)CC=CC(COCc2ccccc2)O1 (stereo unspecified)	none (no result: KB-V1 MDR tox, ATXN viability, KB-3-1 tox, ATXN2 expr inh)
Cc1ccc(-c2cc(-c3ccccc3)cc(-c3ccccc3)[n+]2-c2ccccc2C(=O)O)cc1	ATXN viability inconclusive, KB-3-1 tox inconclusive, TGFb SMAD3 inh inconclusive, ATXN2 expr inh inconclusive
CC(C)(C)NC[C@H](O)c1cc(Cl)c(N)c(Cl)c1	none (no result: KB-V1 MDR tox, KB-3-1 tox, TGFb SMAD3 inh, ATXN2 expr inh, HepG2 tox-1)
C[C@H]1COC(=O)[C@@H](Cc2ccc(F)cc2)CC/C=C/C[C@H](CC(=O)N(CCO)Cc2ccccc2)C(=O)N1	none
O=Cc1cn(Cc2ccccc2F)c2ccccc12	TGFb SMAD3 inh 0.891µM, ATXN2 expr inh inconclusive | TGFb confirm 0.461µM | HepG2 tox-2 1.03µM | CCL64 TGFb inh inactive | COP TGFb inh inactive
CC(/C=C(\C)Nc1ccccc1)=Nc1ccccc1	none
NC(=Nc1ccccc1)Nc1ccccc1	ATXN viability inconclusive, TGFb SMAD3 inh 8.91µM | TGFb confirm 9.2µM | HepG2 tox-2 inconclusive | CCL64 TGFb inh inconclusive | COP TGFb inh inactive
CCc1ccc(-n2c(SC(CC)C(=O)N(CC)CC)nc3n[nH]c(C)c3c2=N)cc1 (stereo unspecified)	ATXN viability inconclusive, TGFb SMAD3 inh inconclusive, ATXN2 expr inh inconclusive
CC(=O)c1cn(Cc2ccccc2F)c2ccccc12	KB-3-1 tox inconclusive, TGFb SMAD3 inh inconclusive

Compound activity: PubChem, National Center for Advancing Translational Sciences (NCATS)
